Measurements published in the supplement of paper PMC6411743.
± gives the standard deviation of the averaged measurements. About 6,500 targets were measured; listed, in parts, are those with the largest changes and a random draw of the rest.

Columns and labels:
Experiment in all cases: NP40-soluble protein abundance relative to vehicle (solubility fold change) (ratio); higher = more soluble protein in presence of ATP
[1] = target: A0A075B6F5|F5GXR6|Q8IUG5|Q8IUG5-2 (UniProt Q8IUG5)
Summary of the method: (§1)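 Across three independent experiments, values are fold changes against the detergent-processed vehicle for each replicate, based on vsn-normalised intensities. The samples were Jurkat crude lysate treated with eight concentrations (0.1 to 10 mM) for 10 min at room temperature and then 3 min at 37 °C. Lysate was solubilised with 0.8% NP40 and benzonase, ultracentrifuged, and the supernatant analysed by TMT-labelled LC-MS/MS.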

A0A087WTM7|P04114 = A0A087WTM7|P04114 (UniProt P04114)
Summary of the method: as §1

A0A087WV29|Q9H0A0 = target: T1, A0A087WV29|Q9H0A0 (UniProt Q9H0A0)
T1 sequence (whole entry): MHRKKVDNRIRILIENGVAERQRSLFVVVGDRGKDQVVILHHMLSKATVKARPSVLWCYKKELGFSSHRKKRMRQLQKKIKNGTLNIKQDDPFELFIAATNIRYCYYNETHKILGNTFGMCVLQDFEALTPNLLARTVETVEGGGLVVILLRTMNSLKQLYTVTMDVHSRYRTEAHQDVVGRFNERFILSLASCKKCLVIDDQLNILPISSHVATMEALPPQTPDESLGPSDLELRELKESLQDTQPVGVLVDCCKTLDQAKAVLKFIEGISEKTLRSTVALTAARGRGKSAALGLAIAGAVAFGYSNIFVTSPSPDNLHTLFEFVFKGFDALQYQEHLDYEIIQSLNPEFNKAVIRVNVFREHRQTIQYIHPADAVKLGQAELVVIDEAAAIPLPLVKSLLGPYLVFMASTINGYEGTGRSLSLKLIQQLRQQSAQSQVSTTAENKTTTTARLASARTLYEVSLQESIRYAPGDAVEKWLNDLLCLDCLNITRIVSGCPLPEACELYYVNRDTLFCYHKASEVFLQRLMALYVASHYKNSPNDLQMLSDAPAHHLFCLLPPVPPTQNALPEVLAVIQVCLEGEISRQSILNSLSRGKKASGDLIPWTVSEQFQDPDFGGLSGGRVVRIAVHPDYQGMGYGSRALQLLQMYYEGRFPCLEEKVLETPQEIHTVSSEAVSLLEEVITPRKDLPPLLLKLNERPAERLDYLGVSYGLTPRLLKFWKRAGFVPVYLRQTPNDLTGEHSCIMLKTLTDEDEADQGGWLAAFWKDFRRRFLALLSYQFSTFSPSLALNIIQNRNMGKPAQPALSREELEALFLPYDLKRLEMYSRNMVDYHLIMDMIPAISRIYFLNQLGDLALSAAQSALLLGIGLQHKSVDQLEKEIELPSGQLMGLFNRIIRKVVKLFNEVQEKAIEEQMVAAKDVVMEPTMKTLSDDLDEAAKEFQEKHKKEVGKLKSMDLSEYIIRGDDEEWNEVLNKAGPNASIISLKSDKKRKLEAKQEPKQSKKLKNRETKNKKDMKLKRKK
Summary of the method: as §1

[2] = target: T2, A0A087WVA8|Q8IWB9|Q8IWB9-2 (UniProt Q8IWB9)
T2 sequence (whole entry): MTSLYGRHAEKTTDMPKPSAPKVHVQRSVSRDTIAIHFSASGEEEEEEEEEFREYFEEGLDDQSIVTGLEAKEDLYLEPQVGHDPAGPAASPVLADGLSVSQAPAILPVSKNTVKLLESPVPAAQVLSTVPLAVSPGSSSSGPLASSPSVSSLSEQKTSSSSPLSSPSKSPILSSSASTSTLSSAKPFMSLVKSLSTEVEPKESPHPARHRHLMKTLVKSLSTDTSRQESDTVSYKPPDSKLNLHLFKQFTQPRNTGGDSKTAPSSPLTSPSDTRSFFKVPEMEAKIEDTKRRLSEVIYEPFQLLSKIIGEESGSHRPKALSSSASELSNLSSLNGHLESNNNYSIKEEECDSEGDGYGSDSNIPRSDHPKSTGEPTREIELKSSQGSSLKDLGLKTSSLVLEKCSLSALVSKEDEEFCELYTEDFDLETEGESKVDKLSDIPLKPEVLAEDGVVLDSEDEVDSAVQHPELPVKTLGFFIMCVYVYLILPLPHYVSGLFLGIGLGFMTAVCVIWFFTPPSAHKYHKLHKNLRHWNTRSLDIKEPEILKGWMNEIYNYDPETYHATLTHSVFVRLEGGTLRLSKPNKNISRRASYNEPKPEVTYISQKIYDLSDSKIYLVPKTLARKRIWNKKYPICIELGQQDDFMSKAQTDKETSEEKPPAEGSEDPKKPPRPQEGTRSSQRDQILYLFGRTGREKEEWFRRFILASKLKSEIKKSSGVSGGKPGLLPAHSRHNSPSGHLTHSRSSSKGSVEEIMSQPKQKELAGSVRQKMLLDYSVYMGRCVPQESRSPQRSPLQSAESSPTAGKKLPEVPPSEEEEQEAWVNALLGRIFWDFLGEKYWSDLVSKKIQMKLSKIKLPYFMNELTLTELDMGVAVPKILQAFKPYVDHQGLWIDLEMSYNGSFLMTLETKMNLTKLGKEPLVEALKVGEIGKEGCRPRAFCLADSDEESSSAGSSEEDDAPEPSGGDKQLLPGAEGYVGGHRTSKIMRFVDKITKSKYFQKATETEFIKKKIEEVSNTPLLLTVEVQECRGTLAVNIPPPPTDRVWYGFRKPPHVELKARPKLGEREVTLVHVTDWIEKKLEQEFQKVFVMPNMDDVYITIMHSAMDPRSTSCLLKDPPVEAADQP
Summary of the method: as §1

A0A087WWP8 = A0A087WWP8 (UniProt Q5VWQ0)
Summary of the method: as §1

Sequence of A0A087WTM7|P04114 (P04114 whole entry, one chain of several): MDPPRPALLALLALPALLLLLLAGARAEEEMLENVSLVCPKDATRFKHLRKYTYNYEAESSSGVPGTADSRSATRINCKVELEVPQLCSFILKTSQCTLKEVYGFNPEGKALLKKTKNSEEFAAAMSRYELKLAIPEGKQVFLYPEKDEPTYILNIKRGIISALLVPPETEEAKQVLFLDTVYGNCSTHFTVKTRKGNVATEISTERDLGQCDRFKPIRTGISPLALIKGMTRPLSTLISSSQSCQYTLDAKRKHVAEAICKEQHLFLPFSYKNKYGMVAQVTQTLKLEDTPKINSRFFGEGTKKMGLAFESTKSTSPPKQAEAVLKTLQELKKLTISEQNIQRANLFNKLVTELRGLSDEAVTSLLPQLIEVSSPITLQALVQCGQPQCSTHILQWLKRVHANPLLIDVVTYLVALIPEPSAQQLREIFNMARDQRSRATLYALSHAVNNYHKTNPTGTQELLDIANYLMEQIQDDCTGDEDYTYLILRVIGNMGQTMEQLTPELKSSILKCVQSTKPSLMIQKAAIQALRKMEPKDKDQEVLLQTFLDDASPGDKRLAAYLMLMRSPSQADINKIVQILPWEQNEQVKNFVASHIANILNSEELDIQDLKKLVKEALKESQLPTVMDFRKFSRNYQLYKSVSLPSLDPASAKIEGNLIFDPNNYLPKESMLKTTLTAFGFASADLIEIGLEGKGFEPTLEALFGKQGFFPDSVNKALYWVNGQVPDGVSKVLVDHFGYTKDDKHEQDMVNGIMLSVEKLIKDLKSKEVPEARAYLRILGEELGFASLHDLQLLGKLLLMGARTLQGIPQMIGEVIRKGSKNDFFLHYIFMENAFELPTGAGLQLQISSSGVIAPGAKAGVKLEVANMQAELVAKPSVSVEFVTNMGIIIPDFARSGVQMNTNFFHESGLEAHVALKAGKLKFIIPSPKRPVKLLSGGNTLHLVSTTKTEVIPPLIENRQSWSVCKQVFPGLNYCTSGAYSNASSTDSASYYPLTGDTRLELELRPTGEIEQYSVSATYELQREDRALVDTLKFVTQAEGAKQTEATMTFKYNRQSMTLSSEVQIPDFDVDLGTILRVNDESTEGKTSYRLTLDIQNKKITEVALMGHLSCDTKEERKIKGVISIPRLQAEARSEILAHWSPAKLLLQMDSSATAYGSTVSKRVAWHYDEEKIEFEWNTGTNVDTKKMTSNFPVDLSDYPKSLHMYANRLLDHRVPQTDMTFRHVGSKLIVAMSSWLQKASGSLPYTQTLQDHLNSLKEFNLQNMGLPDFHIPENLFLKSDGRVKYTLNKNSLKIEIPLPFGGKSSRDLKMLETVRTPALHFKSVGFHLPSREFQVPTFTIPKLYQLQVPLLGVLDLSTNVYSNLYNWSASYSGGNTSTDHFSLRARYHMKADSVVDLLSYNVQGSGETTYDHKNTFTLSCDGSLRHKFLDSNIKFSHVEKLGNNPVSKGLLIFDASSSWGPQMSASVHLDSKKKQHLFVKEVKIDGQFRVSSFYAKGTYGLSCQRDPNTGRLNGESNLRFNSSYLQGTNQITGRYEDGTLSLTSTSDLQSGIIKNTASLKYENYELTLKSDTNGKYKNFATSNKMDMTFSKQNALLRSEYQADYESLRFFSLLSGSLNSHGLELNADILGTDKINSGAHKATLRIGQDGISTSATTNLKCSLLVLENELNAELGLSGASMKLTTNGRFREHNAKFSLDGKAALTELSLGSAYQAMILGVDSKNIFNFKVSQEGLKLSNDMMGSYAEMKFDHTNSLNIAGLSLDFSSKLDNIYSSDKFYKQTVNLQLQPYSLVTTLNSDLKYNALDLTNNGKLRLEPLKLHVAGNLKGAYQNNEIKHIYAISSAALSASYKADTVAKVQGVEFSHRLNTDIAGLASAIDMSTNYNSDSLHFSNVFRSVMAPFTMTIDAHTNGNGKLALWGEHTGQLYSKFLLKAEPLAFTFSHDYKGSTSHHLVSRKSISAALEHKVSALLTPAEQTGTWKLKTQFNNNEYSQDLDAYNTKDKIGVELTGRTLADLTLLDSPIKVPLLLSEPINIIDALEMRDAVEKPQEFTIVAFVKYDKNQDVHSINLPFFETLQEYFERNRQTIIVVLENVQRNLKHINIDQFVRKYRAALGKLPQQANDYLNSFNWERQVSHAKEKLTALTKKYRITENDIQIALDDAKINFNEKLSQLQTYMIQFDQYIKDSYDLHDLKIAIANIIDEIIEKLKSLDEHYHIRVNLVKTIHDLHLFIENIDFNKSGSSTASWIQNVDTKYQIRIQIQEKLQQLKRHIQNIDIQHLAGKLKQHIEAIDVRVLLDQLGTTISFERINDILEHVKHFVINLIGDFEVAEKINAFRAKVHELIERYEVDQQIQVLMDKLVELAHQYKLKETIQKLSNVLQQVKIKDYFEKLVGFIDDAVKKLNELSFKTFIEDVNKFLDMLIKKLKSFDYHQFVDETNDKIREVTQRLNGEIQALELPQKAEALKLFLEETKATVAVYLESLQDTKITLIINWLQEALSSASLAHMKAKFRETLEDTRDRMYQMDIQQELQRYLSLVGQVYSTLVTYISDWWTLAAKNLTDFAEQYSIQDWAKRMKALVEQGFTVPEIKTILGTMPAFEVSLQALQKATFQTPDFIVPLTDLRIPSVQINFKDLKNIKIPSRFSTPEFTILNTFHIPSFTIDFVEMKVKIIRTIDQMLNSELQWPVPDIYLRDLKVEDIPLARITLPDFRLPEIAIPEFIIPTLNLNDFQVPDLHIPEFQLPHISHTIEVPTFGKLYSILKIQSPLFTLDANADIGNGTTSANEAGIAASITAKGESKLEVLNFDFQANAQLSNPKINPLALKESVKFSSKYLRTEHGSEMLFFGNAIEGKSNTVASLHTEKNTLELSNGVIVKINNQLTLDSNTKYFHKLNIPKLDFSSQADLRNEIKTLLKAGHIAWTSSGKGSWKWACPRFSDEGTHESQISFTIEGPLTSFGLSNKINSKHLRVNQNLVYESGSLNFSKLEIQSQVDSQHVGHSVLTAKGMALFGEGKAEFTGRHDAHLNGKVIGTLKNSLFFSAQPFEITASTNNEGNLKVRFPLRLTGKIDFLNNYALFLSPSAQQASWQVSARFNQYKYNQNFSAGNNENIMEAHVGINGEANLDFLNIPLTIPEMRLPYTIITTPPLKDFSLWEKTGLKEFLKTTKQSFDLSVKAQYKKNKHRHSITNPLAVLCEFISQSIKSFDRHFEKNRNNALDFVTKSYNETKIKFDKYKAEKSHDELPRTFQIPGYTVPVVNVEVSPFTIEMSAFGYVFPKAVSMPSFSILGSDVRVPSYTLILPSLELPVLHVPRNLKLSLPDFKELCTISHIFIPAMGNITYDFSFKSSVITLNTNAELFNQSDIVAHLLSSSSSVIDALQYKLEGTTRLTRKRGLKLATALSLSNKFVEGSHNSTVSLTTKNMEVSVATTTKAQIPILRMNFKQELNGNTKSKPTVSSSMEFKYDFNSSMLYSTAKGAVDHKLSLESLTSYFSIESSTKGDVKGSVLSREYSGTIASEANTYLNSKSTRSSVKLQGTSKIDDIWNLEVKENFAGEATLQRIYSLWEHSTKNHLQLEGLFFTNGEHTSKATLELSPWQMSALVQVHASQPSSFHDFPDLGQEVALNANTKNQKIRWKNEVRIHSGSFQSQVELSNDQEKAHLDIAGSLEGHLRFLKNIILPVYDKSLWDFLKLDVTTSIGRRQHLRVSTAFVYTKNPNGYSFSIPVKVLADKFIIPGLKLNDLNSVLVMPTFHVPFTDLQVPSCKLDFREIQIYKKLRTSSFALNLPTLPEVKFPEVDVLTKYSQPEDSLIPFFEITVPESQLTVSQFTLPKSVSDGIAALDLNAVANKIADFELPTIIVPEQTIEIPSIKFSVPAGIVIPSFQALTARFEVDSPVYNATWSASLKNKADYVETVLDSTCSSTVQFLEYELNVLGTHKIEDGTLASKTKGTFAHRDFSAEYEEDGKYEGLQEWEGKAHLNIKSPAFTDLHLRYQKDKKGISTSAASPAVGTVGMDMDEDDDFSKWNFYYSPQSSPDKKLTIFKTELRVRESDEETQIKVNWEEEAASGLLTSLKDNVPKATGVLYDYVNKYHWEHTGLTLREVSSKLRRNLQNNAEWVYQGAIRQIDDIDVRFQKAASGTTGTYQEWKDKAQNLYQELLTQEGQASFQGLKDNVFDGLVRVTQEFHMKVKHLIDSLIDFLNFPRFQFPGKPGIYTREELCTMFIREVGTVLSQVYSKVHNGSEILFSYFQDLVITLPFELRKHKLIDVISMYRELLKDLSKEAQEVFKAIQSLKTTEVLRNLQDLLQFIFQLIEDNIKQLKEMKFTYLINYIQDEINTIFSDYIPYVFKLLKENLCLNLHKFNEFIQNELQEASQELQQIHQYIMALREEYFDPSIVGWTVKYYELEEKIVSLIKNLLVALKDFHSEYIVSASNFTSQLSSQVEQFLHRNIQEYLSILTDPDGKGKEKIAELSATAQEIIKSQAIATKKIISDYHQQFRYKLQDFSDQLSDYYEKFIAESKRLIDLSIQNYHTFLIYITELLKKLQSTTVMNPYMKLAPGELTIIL

Which NP40-soluble protein abundance ([1]; concentration: 1mM) does the source give for Nc1ncnc2c1ncn2[C@@H]1O[C@H](COP(=O)(O)OP(=O)(O)OP(=O)(O)O)[C@@H](O)[C@H]1O [adenosine triphosphate] here?
The NP40-soluble protein abundance was 0.986 ± 0.023.

And the NP40-soluble protein abundance ([1]; concentration: 2mM)?
Its NP40-soluble protein abundance is 0.927 ± 0.014.

What about the NP40-soluble protein abundance ([1]; concentration: 4mM) of the same compound?
Its NP40-soluble protein abundance is 1.1 ± 0.016.

And the NP40-soluble protein abundance ([1]; concentration: 6mM)?
The NP40-soluble protein abundance was 1.06 ± 0.022.

And the NP40-soluble protein abundance ([1]; concentration: 8mM)?
The NP40-soluble protein abundance was 1.14 ± 0.13.

What about the NP40-soluble protein abundance ([1]; concentration: 10mM) of the same compound?
The NP40-soluble protein abundance was 1.18 ± 0.18.

What about the NP40-soluble protein abundance (A0A087WTM7|P04114; concentration: 1mM) of the same compound?
Its NP40-soluble protein abundance is 1.09 ± 0.039.

What about the NP40-soluble protein abundance (A0A087WTM7|P04114; concentration: 2mM) of the same compound?
Its NP40-soluble protein abundance is 1.05 ± 0.029.

And the NP40-soluble protein abundance (A0A087WTM7|P04114; concentration: 4mM)?
Its NP40-soluble protein abundance is 0.98 ± 0.11.

What about the NP40-soluble protein abundance (A0A087WTM7|P04114; concentration: 6mM) of the same compound?
Its NP40-soluble protein abundance is 0.965 ± 0.086.

And the NP40-soluble protein abundance (A0A087WTM7|P04114; concentration: 8mM)?
The NP40-soluble protein abundance was 0.976 ± 0.082.

What about the NP40-soluble protein abundance (A0A087WTM7|P04114; concentration: 10mM) of the same compound?
Its NP40-soluble protein abundance is 0.989 ± 0.074.

What about the NP40-soluble protein abundance (A0A087WV29|Q9H0A0; concentration: 1mM) of the same compound?
The NP40-soluble protein abundance was 1.2 ± 0.1.

And the NP40-soluble protein abundance (A0A087WV29|Q9H0A0; concentration: 2mM)?
The NP40-soluble protein abundance was 1.37 ± 0.1.

What about the NP40-soluble protein abundance (A0A087WV29|Q9H0A0; concentration: 4mM) of the same compound?
Its NP40-soluble protein abundance is 1.59 ± 0.11.

What about the NP40-soluble protein abundance (A0A087WV29|Q9H0A0; concentration: 6mM) of the same compound?
Its NP40-soluble protein abundance is 1.69 ± 0.18.

And the NP40-soluble protein abundance (A0A087WV29|Q9H0A0; concentration: 8mM)?
The NP40-soluble protein abundance was 2.15 ± 0.14.

And the NP40-soluble protein abundance (A0A087WV29|Q9H0A0; concentration: 10mM)?
The NP40-soluble protein abundance was 2.32 ± 0.22.

And the NP40-soluble protein abundance ([2]; concentration: 1mM)?
The NP40-soluble protein abundance was 1.02 ± 0.043.

What about the NP40-soluble protein abundance ([2]; concentration: 2mM) of the same compound?
The NP40-soluble protein abundance was 0.975 ± 0.072.

And the NP40-soluble protein abundance ([2]; concentration: 4mM)?
The NP40-soluble protein abundance was 0.984 ± 0.062.

What about the NP40-soluble protein abundance ([2]; concentration: 6mM) of the same compound?
Its NP40-soluble protein abundance is 0.982 ± 0.024.

And the NP40-soluble protein abundance ([2]; concentration: 8mM)?
The NP40-soluble protein abundance was 0.973 ± 0.07.

And the NP40-soluble protein abundance ([2]; concentration: 10mM)?
Its NP40-soluble protein abundance is 0.993 ± 0.052.

And the NP40-soluble protein abundance (A0A087WWP8; concentration: 1mM)?
The NP40-soluble protein abundance was 1.48 ± 0.058.

And the NP40-soluble protein abundance (A0A087WWP8; concentration: 2mM)?
Its NP40-soluble protein abundance is 1.53 ± 0.045.

What about the NP40-soluble protein abundance (A0A087WWP8; concentration: 4mM) of the same compound?
The NP40-soluble protein abundance was 1.61 ± 0.043.
